A number with no mark means an inactive call. Results filed as inconclusive are left out. Entries that show only a call come without a potency. Calls of active or inactive are those of the source. Unless noted, calls come from the whole dose curve; as a rule, active = well fitted curve in the direction sought with a large enough effect in the repeat runs; inconclusive = weak or mixed curves; inactive = no such curve, though single readings can be large; an effect the other way counts as inactive or inconclusive.
Key:
[1] = target: Thyrotropin-releasing hormone receptor (Homo sapiens) (UniProt P34981); test: qHTS assay to identify small molecule agonists of the thyrotropin-releasing hormone receptor (TRHR) signaling pathway (AID 1346891; calls by dose curve; note: series mostly up to about 58 µM)
Sequence of Thyrotropin-releasing hormone receptor (Homo sapiens) (P34981 whole entry, looked up): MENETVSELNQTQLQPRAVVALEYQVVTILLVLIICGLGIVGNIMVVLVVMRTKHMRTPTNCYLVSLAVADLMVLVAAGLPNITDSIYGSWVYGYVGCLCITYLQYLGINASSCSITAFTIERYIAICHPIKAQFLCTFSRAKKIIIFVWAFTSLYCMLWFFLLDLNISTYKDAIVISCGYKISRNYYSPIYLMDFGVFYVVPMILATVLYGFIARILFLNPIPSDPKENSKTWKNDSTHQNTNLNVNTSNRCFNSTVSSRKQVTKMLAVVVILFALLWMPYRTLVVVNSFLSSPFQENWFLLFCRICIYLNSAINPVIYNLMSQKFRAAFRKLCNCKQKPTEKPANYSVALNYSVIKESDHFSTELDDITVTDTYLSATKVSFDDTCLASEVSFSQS
How it was run: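 Intracellular calcium rise, read as fluorescence every second for 3 min, served as the agonist signal in dye-loaded HEK293 cells expressing TRHR; each compound ran at 15 concentrations in triplicate.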

[2] = Human pregnane X receptor (PXR) small molecule agonists, qHTS cell viability counter screen (AID 1346977); note: nearly all actives have a fitted effect of over 50% in size; note: potency is the fitted concentration of half-maximal effect
How it was run: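 PXR-Luc HepG2, 2,000 cells/well, 5% charcoal-stripped FBS; 5hr settle; cpd 24hr, 37C/5% CO2; CellTiter-Fluor at 23hr, read 1hr later (fluorescence).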

[3] = Caspase-3/7 induction in HepG2 cells by small molecules, qHTS assay (AID 1346978); note: nearly all actives have a fitted effect of over 15% in size; note: potency is the fitted concentration of half-maximal effect
How it was run: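 Wild-type HepG2 cells (2,000/well) were settled 5 h at 37 C, 5% CO2, then exposed to compounds in DMSO for 17 h. Caspase-3/7 activity was read by luminescence 30 min after adding Caspase-Glo 3/7 reagent at room temperature.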

[4] = Caspase-3/7 induction in CHO-K1 cells by small molecules, qHTS assay (AID 1346980); note: nearly all actives have a fitted effect of over 15% in size
How it was run: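 Wild-type cells were seeded at 1,500 per well and settled 5 hr at 37 C, 5% CO2, then exposed to DMSO-dissolved compounds for 17 hr. Caspase-Glo 3/7 reagent was added, and luminescence was read after 30min at room temperature.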

[5] = target: Nuclear receptor subfamily 1 group I member 2 (Homo sapiens) (UniProt O75469); test: Human pregnane X receptor (PXR) small molecule agonists, qHTS assay (AID 1346982); note: nearly all actives have a fitted effect of over 35% in size; note: potency is the fitted concentration of half-maximal effect
Sequence of Nuclear receptor subfamily 1 group I member 2 (Homo sapiens) (O75469 whole entry, looked up): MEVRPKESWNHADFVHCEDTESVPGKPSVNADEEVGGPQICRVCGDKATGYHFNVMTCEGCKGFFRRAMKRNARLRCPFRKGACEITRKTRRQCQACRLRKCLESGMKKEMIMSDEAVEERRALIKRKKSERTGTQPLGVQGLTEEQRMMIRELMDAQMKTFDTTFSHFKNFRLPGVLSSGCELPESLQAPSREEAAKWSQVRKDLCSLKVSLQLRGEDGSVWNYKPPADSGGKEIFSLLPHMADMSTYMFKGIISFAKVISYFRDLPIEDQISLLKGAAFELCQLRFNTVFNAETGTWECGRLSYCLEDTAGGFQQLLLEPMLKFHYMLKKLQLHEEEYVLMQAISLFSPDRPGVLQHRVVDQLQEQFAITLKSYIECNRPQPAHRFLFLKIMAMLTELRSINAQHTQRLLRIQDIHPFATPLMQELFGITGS
How it was run: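 Agonist mode qHTS: PXR-Luc HepG2 cells plated 5 hr before DMSO-dissolved compounds were pinned in, cultured 24 hr at 37 C, 5% CO2; ONE-Glo luminescence readout.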

[6] = Caspase-3/7 induction in CHO-K1 cells by small molecules, qHTS cell viability counter screen (AID 1346979); note: nearly all actives have a fitted effect of over 35% in size; note: potency is the fitted concentration of half-maximal effect
How it was run: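 Cells (CHO-K1, wild type) are plated at 1,500 per well and incubated 5hr. Test compounds in DMSO are then pinned in, followed by 16hr at 37C and 5% CO2. Viability is read by CellTiter-Fluor fluorescence after 1hr.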

[7] = Caspase-3/7 induction in HepG2 cells by small molecules, qHTS cell viability counter screen (AID 1346981); note: nearly all actives have a fitted effect of over 30% in size; note: potency is the fitted concentration of half-maximal effect
How it was run: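 Steps: seed 2,000 HepG2 cells per well; incubate 5 hr at 37 C; pin-add compounds in DMSO; incubate 16 hr; add CellTiter-Fluor; after 1 hr at 37 C and 5% CO2, read fluorescence.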

[8] = target: Nuclear receptor subfamily 1 group I member 2 (Rattus norvegicus) (UniProt Q9R1A7); test: Rat pregnane X receptor (rPXR) activation by small molecules, qHTS assay (AID 1346983); conditions: rPXR luciferase reporter cells, One-Glo luminescence, 24 h; max activation: active compounds read high; note: nearly all actives have a fitted effect of over 20% in size; note: potency is the fitted concentration of half-maximal effect
Sequence of Nuclear receptor subfamily 1 group I member 2 (Rattus norvegicus) (Q9R1A7 whole entry, looked up): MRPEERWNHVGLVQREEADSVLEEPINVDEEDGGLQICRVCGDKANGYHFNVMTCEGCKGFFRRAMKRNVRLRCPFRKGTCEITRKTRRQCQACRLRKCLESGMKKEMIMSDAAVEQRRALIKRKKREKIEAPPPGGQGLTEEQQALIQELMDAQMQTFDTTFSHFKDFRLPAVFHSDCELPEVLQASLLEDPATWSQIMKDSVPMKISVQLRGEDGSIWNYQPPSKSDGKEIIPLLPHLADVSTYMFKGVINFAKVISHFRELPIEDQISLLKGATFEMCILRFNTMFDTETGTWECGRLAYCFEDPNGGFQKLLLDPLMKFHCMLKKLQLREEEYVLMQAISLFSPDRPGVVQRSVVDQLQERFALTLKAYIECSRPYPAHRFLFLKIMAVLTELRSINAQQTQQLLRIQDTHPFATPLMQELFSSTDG
How it was run: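 Cell-based rPXR luciferase reporter assay, 2,000 cells per well, rested 5hr at 37 C before compound addition in DMSO, then 24 hr at 37 C. One-Glo reagent was added and luminescence read after 30 min at room temperature.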

[9] = target: Nuclear receptor subfamily 1 group I member 2 (Homo sapiens) (UniProt O75469); test: CYP3A4 induction through human pregnane X receptor (PXR) by small molecules, qHTS assay (AID 1346984); note: nearly all actives have a fitted effect of over 40% in size; note: potency is the fitted concentration of half-maximal effect
How it was run: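 Steps: seed DPX-2 cells, 5 hr at 37C; pin-transfer compounds; 24 hr at 37C; add Luciferin-IPA (3uM final), 3 hr at 37C; add One-Glo, 30 min RT; read luminescence.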

[10] = target: Nuclear receptor subfamily 1 group I member 2 (Homo sapiens) (UniProt O75469); test: Human pregnane X receptor (PXR) activation by small molecules, qHTS assay (AID 1346985); note: nearly all actives have a fitted effect of over 40% in size; note: potency is the fitted concentration of half-maximal effect
How it was run: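 DPX-2 cells (HepG2 co-transfected with a PXR response element and a CYP3A4-promoter luciferase construct) were seeded at 2,000 per well, rested 5 hr at 37C, then exposed to DMSO-dissolved compounds for 24 hr. Activation was read as luciferase luminescence.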

SMILES: CC(C)(O)c1ccc(CNC(=O)c2cccnc2Oc2ccc3nonc3c2)cc1
- Potency [1]: inactive
- Potency [2]: inactive
- Potency [3]: inactive
- Potency [4]: inactive
- Potency [5]: inactive

SMILES: CC1(C)[C@H](C(=O)O)N2C(=O)C[C@H]2S1(=O)=O
- Potency [1]: inactive
- Potency [3]: inactive
- Potency [6]: inactive
- Potency [4]: inactive
- Potency [7]: inactive

SMILES: O=C(CCc1ccc(O)cc1)c1c(O)cc(O)cc1O
- Potency [1]: inactive
- Potency [3]: inactive
- Potency [4]: inactive
- Potency [7]: inactive

SMILES: C[C@H]1C[C@H](O)c2ccsc2S1(=O)=O
- Potency [1]: inactive
- Potency [2]: inactive
- Potency [3]: inactive
- Potency [4]: inactive
- Potency [7]: inactive
- Potency [5]: inactive

SMILES: C[C@@H](O[C@H]1OCCN(Cc2n[nH]c(=O)[nH]2)[C@H]1c1ccc(F)cc1)c1cc(C(F)(F)F)cc(C(F)(F)F)c1
- Potency [1]: inactive
- Potency [3]: 33.5 µM (active)
- Potency [6]: 29.8 µM (active)
- Potency [4]: inactive
- Potency [7]: 29.8 µM (active)

SMILES: OC(CCN1CCCC1)(c1ccccc1)C1CCCCC1 (centres undefined)
- Potency [1]: inactive
- Potency [3]: inactive
- Potency [6]: inactive
- Potency [4]: inactive
- Potency [7]: inactive

SMILES: C[C@@]12CCC[C@H]1[C@@H]1CC[C@H]3C[C@@H](O)CC[C@]3(C)[C@H]1CC2
- Potency [1]: inactive
- Potency [3]: inactive
- Potency [4]: inactive
- Potency [7]: inactive

SMILES: CCCC(C(=O)OCCN(CC)CC)(c1ccccc1)c1ccccc1
- Potency [1]: inactive
- Potency [2]: 26.6 µM (active)
- Potency [3]: inactive
- Potency [4]: inactive
- Potency [5]: 10.6 µM (active)
- Potency [8]: 22.4 µM (active)
- Potency [9]: 10 µM (active)
- Potency [10]: 15.8 µM (active)

SMILES: Cc1cc(C)c(N)cc1C
- Potency [2]: inactive
- Potency [3]: inactive
- Potency [6]: inactive
- Potency [4]: inactive
- Potency [7]: inactive

SMILES: CC1=C(CC=O)C(C)(C)CCC1
- Potency [1]: inactive
- Potency [3]: inactive
- Potency [6]: inactive
- Potency [4]: inactive
- Potency [7]: inactive
- Potency [5]: 24.3 µM (active)

SMILES: N#[N+]c1ccc2c(S(=O)(=O)[O-])cccc2c1O
- Potency [1]: inactive
- Potency [3]: inactive
- Potency [4]: inactive
- Potency [7]: inactive
- Potency [5]: inactive

SMILES: CCCCCC#CC(=O)OC
- Potency [2]: inactive
- Potency [3]: inactive
- Potency [6]: inactive
- Potency [4]: inactive
- Potency [7]: inactive
- Potency [5]: inactive

SMILES: O=C=Nc1ccc(Cl)c(Cl)c1
- Potency [2]: inactive
- Potency [3]: inactive
- Potency [6]: inactive
- Potency [4]: inactive
- Potency [7]: inactive
- Potency [5]: 26.9 µM (active)

SMILES: CCCCN(CCCC)C(C(N)=O)c1ccc(OC)cc1 (centres undefined)
- Potency [2]: inactive
- Potency [3]: inactive
- Potency [6]: inactive
- Potency [4]: inactive
- Potency [7]: inactive
- Potency [5]: 11.9 µM (active)

SMILES: C=C1CCC2CC1C2(C)C (centres undefined)
- Potency [2]: inactive
- Potency [3]: inactive
- Potency [6]: inactive
- Potency [4]: inactive
- Potency [7]: inactive
- Potency [5]: inactive

SMILES: O=Cc1c2ccccc2c(Cl)c2ccccc12
- Potency [2]: inactive
- Potency [3]: inactive
- Potency [6]: 23.7 µM (active)
- Potency [4]: inactive
- Potency [7]: inactive
- Potency [5]: inactive

SMILES: O=C1NC(=O)c2cc([N+](=O)[O-])ccc21
- Potency [2]: inactive
- Potency [3]: inactive
- Potency [6]: inactive
- Potency [4]: inactive
- Potency [7]: inactive
- Potency [5]: 61.6 µM (active)

SMILES: O=C1NCCN1CCO
- Potency [2]: inactive
- Potency [3]: inactive
- Potency [6]: inactive
- Potency [4]: inactive
- Potency [7]: inactive
- Potency [5]: inactive

SMILES: CCOC(=O)c1ccc(OCCN2C[C@H](O)[C@@H](O)[C@H](O)[C@H]2CO)cc1
- Potency [2]: inactive
- Potency [3]: inactive
- Potency [6]: inactive
- Potency [4]: inactive
- Potency [7]: inactive
- Potency [5]: inactive

SMILES: O=C(O)CCC(=O)C(=O)O
- Potency [2]: inactive
- Potency [3]: inactive
- Potency [6]: inactive
- Potency [4]: inactive
- Potency [7]: inactive
- Potency [5]: inactive
- max activation [8]: -0.816%
- Potency [9]: inactive
- Potency [10]: inactive

SMILES: Nc1nnc(-c2ccc([N+](=O)[O-])o2)o1
- Potency [2]: 27.3 µM (active)
- Potency [3]: inactive
- Potency [6]: 54.5 µM (active)
- Potency [4]: inactive
- Potency [7]: 68.6 µM (active)
- Potency [5]: inactive

SMILES: CCCCC(CC)COP(=O)(O)O (centres undefined)
- Potency [2]: inactive
- Potency [3]: inactive
- Potency [6]: inactive
- Potency [4]: inactive
- Potency [7]: inactive
- Potency [5]: inactive

SMILES: CCC(C)COC(C)=O (centres undefined)
- Potency [2]: inactive
- Potency [3]: inactive
- Potency [6]: inactive
- Potency [4]: inactive
- Potency [7]: inactive
- Potency [5]: inactive

SMILES: CCCC(=O)C(=O)O
- Potency [2]: inactive
- Potency [3]: inactive
- Potency [6]: inactive
- Potency [4]: inactive
- Potency [7]: inactive
- Potency [5]: inactive

SMILES: C=CC(=O)[O-].C=CC(=O)[O-].[Zn+2]
- Potency [2]: inactive
- Potency [3]: inactive
- Potency [6]: inactive
- Potency [4]: inactive
- Potency [7]: inactive
- Potency [5]: inactive

SMILES: C=COCC(C)C
- Potency [2]: inactive
- Potency [3]: inactive
- Potency [6]: inactive
- Potency [4]: inactive
- Potency [7]: inactive
- Potency [5]: inactive

SMILES: CC(=O)OCC(=O)NCCCOc1cccc(CN2CCCCC2)c1
- Potency [2]: inactive
- Potency [3]: inactive
- Potency [6]: inactive
- Potency [4]: inactive
- Potency [7]: inactive
- Potency [5]: inactive
- max activation [8]: -1.53%
- Potency [9]: inactive
- Potency [10]: inactive

SMILES: CC(=O)[C@H]1[C@H](C#N)C[C@H]2[C@@H]3CC=C4C[C@@H](O)CC[C@]4(C)[C@H]3CC[C@@]21C
- Potency [2]: inactive
- Potency [3]: inactive
- Potency [6]: inactive
- Potency [4]: inactive
- Potency [7]: inactive
- Potency [5]: 33.1 µM (active)

SMILES: Cc1ccc2c(Br)cc(Br)c(O)c2n1
- Potency [2]: inactive
- Potency [3]: inactive
- Potency [6]: 21.1 µM (active)
- Potency [4]: inactive
- Potency [7]: inactive
- Potency [5]: 11.9 µM (active)
- max activation [8]: -3.38%
- Potency [9]: inactive

From PubChem BioAssay (Tox21)
